Laboratory results as given in PubChem BioAssay (NCI).
This is part of a sample that, as a whole, favours compounds with a hit. Of some 79,000 tested, about 15% had one in any assay. Calls of active or inactive are those of the source. Cut-off read from the data, not from the text of the source: active = growth inhibition above about 70%; inactive = the rest.

What was measured:
[1] = NCI Yeast Anticancer Drug Screen. Data for the rad50 strain (AID 155);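 note: 0% = growth of vehicle-only cultures of the same strain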; conditions: S. cerevisiae rad50 strain growth inhibition; at 50.0 µM; active compounds read high
In short: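 Compounds were tested on a yeast strain with an engineered DNA damage repair alteration; the reported value is growth inhibition normalised to vehicle treatment.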

[2] = NCI Yeast Anticancer Drug Screen. Data for the mec2-1 strain (AID 157); conditions: S. cerevisiae mec2-1 strain, at 50.0 µM, active compounds read high
In short: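 Mutant yeast (mec2-1) grown with compound; growth inhibition relative to vehicle control reported.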

[3] = NCI Yeast Anticancer Drug Screen. Data for the sgs1 mgt1 strain (AID 161);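 note: 0% = growth of cultures given vehicle only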; conditions: S. cerevisiae sgs1 mgt1 strain, at 50.0 µM, active compounds read high
In short: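 Growth of a repair-deficient yeast mutant was monitored after compound treatment and expressed as inhibition relative to vehicle-treated cultures.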

[4] = NCI Yeast Anticancer Drug Screen. Data for the cln2 rad14 strain (AID 165);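 note: 0% = growth equal to vehicle treated cultures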; conditions: S. cerevisiae cln2 rad14 strain, at 50.0 µM, active compounds read high
In short: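 Readout is yeast growth inhibition versus vehicle-treated controls, using a strain with cln2 and rad14 alterations exposed to compound.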

[5] = NCI Yeast Anticancer Drug Screen. Data for the bub3 strain (AID 167); conditions: S. cerevisiae bub3 mutant strain, at 50.0 µM, active compounds read high
In short: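 Growth of a checkpoint-deficient yeast mutant is measured after compound exposure. Values represent inhibition relative to vehicle.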

[6] = NCI Yeast Anticancer Drug Screen. Data for the mlh1 rad18 strain (AID 175); conditions: S. cerevisiae mlh1 rad18 strain growth inhibition; at 50.0 µM; active compounds read high
In short: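 Genetically defined yeast (DNA repair-deficient) exposed to compounds; growth inhibition determined relative to vehicle.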

Measured: growth inhibition

CCN(CC)CCCNc1ccc2nnn3c4ccc(O)cc4c(=O)c1c23
inactive: [1] -15.6% | [2] -7.9% | [3] -7.35% | [4] 25.3% | [5] -6.5% | [6] 6.65%

O=c1[nH]c(=O)n(C2OC(CO)C(O)C2O)cc1NN=NCc1ccccc1 (stereo unspecified)
inactive: [1] -10.1% | [2] -13.7% | [3] -11.2% | [4] 4.9% | [5] -4.5% | [6] -10.9%

Cc1ccccc1OCC1COCN(Cc2ccccc2)CO1 (stereo unspecified)
inactive: [1] 18.8% | [2] 21.2% | [3] 28.1% | [4] 20.6% | [5] 6.95% | [6] 32.9%

O=C1CC(C2(O)C(=O)Nc3ccc([N+](=O)[O-])cc32)c2ccccc21 (stereo unspecified)
inactive: [1] -22% | [2] -19.1% | [3] -9.65% | [4] -5.4% | [5] 11.2% | [6] -39.4%

SC1(S)CCCN(Cc2ccccc2)C1
inactive: [1] 8.55% | [2] 19.2% | [3] 42.8% | [4] 35.6% | [5] 44% | [6] 37.8%

COc1ccc(CC2c3cc(OC)c(OC)cc3CCN2C(=O)c2ccccc2)cc1OC (stereo unspecified)
inactive: [1] 10% | [2] -18.9% | [3] 9.5% | [4] 16.3% | [5] 10.7% | [6] 1.45%

COC(=O)C(Cc1[nH]c(N=Nc2ccc(Br)cc2)nc1N=Nc1ccc(Br)cc1)NC(C)=O (stereo unspecified)
inactive: [1] 43% | [2] -1% | [3] 27.1% | [4] -11.1% | [5] -3.55% | [6] -5.25%

C(=C\c1csnn1)/c1ccc(/C=C/c2csnn2)cc1
inactive: [1] -18% | [2] 15.9% | [3] 7.7% | [4] 11.9% | [5] 5.3% | [6] -8.2%

COc1ccc(NS(=O)c2ccc(Cl)cc2)cc1 (stereo unspecified)
inactive: [1] 13% | [2] 12.8% | [3] 28.3% | [4] 8.65% | [5] 11.4% | [6] 13.9%

CCCCCCCC/C=C\CCCCCCCC(N)=O
inactive: [1] -20.9% | [2] -34.6% | [3] -11.5% | [4] -53% | [5] -21.1% | [6] -50%

O=C1NC(=O)/C(=C\c2cccc(Br)c2)N1
inactive: [1] -7.95% | [2] 4.15% | [3] -12.1% | [4] 6.8% | [5] 24.5% | [6] 8.85%

CC(C)C(=O)Nc1nc2c(ncn2C2OC(CO)C(O)C2O)c(=O)[nH]1 (stereo unspecified)
inactive: [1] 5.9% | [2] -23.6% | [3] -22.3% | [4] 8.15% | [5] -5.75% | [6] -4.15%

N#CCCN(CCc1ccccn1)CN1C(=O)c2ccccc2C1=O
inactive: [1] 10% | [2] -4.85% | [3] -3.75% | [4] -7.45% | [5] 3.25% | [6] -13.2%

CC1=C2C(C)CC3OC(=O)C(C)C3C(O)C2CC1=O (stereo unspecified)
inactive: [1] 5.8% | [2] -7.5% | [3] 1.2% | [4] -40.8% | [5] -8% | [6] -5.75%

CC1=C(C#N)C(=O)OC1(C)C1CCCC(=O)C1 (stereo unspecified)
inactive: [1] -24.8% | [2] -1.45% | [3] -11.3% | [4] -2.7% | [5] 1.95% | [6] -3.75%

CC(C)(C)c1ccc(-n2c3nc(=O)n(-c4ccccc4CO)c(=O)c-3cc3ccccc32)cc1
inactive: [1] -9.75% | [2] -12.8% | [3] -9.5% | [4] -11.6% | [5] -0.95% | [6] 4.95%

CC1=CC(=O)C2C(C)(C)CCCC2(C)C1(O)CCc1ccoc1 (stereo unspecified)
active: [1] 96.2% | [2] 88% | [3] 93.4% | [4] 92.2% | [5] 89.7% | [6] 96.8%

COc1cccc(Br)c1OC
inactive: [1] -5.4% | [2] 1.2% | [3] 20.8% | [4] 38.6% | [5] 31.9% | [6] -3.1%

CC(=Nc1ccc(Cl)c(Cl)c1)c1ccncc1
inactive: [1] -31.9% | [2] -10.1% | [3] -58% | [4] -31.6% | [5] 2.1% | [6] -35.1%

CCCCC(CC)CCC(O)CC(C)C (stereo unspecified)
inactive: [1] -10.2% | [2] -11.3% | [3] 14.6% | [4] 10.8% | [5] 13.8% | [6] 5.25%

CCCCCC(C)(O)CCCCC
inactive: [1] 0.15% | [2] 1.75% | [3] 1.7% | [4] 11.7% | [5] 18.3% | [6] 12%

NC(=O)NC12CC3CC(CC(C3)C1)C2
inactive: [1] 13.3% | [2] -5.8% | [3] 13.1% | [4] -0.75% | [5] 4.9% | [6] 2.75%

CC(C(=O)O)[C@H]1CC[C@H]2[C@@H]3CCC4=CC(=O)CC[C@]4(C)[C@H]3CC[C@]12C (stereo partly specified)
inactive: [1] -3.5% | [2] -5.7% | [3] 7.15% | [4] -46.9% | [5] 2.5% | [6] -10.2%

O=C(CCC(=O)NO)NO
inactive: [1] 1.4% | [2] -12.6% | [3] 4.75% | [4] -17.7% | [5] -20.9% | [6] -15.9%

CCCCN(CC)C(=O)C(=O)Cc1nc2ccc(C(=O)c3ccccc3)cc2[nH]c1=O
inactive: [1] 17.3% | [2] 2.45% | [3] -4.2% | [4] 17% | [5] 4.2% | [6] 2.4%

CC1(C)OC(C(CCl)OS(C)(=O)=O)C(C(CCl)OS(C)(=O)=O)O1 (stereo unspecified)
inactive: [1] 4.2% | [2] -6.1% | [3] -5.7% | [4] 24.9% | [5] -3.5% | [6] 6.95%

Nc1cc(S(=O)(=O)O)ccc1O
inactive: [1] -1% | [2] -16.1% | [3] -21.9% | [4] -41.9% | [5] 3.05% | [6] -33.5%

CN(CCCN)CCCN
inactive: [1] -41.4% | [2] -11.2% | [3] -32.6% | [4] -55.6% | [5] -28.6% | [6] -21.7%

COc1ccc(C(O)c2ccccc2C(=O)Nc2ccccc2)cc1 (stereo unspecified)
inactive: [1] -4.95% | [2] -9.7% | [3] -18.2% | [4] -21.9% | [5] -3.35% | [6] -3.9%

COC(=O)c1cc(C(=O)OC)c(C/C(=N/NC(=O)C[N+](C)(C)C)C(=O)Nc2cccc(C(F)(F)F)c2)nc1C/C(=N/NC(=O)C[N+](C)(C)C)C(=O)Nc1cccc(C(F)(F)F)c1
inactive: [1] -14.5% | [2] -1.45% | [3] -11.6% | [4] 17.1% | [5] 11.4% | [6] -2.3%

O=C1c2ccccc2C(=O)N1CN1CCC(CCCC2CCN(CN3C(=O)c4ccccc4C3=O)CC2)CC1
inactive: [1] -58.5% | [2] -34.2% | [3] -36.3% | [4] -11.1% | [5] -48.1% | [6] -44.8%

Brc1ccccn1
inactive: [1] 35.5% | [2] 11% | [3] 6.2% | [4] -15.1% | [5] 28.3% | [6] 22.8%

[N-]=[N+]=Nc1ccc2[nH]c3ccccc3c(=O)c2c1
inactive: [1] 17.9% | [2] -1.05% | [3] 16.9% | [4] -23.4% | [5] -16.9% | [6] 36.7%

CCCCCC(C/C=N/N(C)C)C(O)(C(F)(F)F)C(F)(F)F (stereo unspecified)
inactive: [1] 1.35% | [2] 2.1% | [3] -5.15% | [4] -5.15% | [5] 15.4%
active: [6] 73.2%

CC(=O)NCCC(=O)NCCSC(C)=O
inactive: [1] -15% | [2] -12% | [3] 18.9% | [4] 6.15% | [5] -3.35% | [6] 9.25%

CC1(C)OC2C(CNS(C)(=O)=O)OC(n3cnc4c(N)ncnc43)C2O1 (stereo unspecified)
inactive: [1] -3.05% | [2] -4.55% | [3] -12.1% | [4] -4.75% | [5] 7.45% | [6] -13.2%

NC(=O)N/N=C/c1c(Cl)cccc1Cl
inactive: [1] 15.9% | [2] 17.2% | [3] 1.4% | [4] -10.7% | [5] -27.6% | [6] 31.5%

Cc1cc(NS(=O)(=O)c2ccc(NC(=O)c3cccn4c(=O)c5ccccc5nc34)cc2)no1
inactive: [1] -24.6% | [2] 3.7% | [3] -44% | [4] 0.8% | [5] -14.7% | [6] -8.8%

O=C(COc1ccc(Cl)c(Cl)c1)NCc1ccc([N+](=O)[O-])cc1
inactive: [1] 0.35% | [2] 28.2% | [3] 20.9% | [4] -10.7% | [5] 27.8% | [6] 22.9%

CN(C)C=Nc1ccc(F)cc1
inactive: [1] -16.1% | [2] -5.6% | [3] -11.4% | [4] -20.1% | [5] -1.8% | [6] -2.1%

CCCCCCCCO[Si](OCCCCCCCC)(OCCCCCCCC)OCCCCCCCC
inactive: [1] -24.6% | [2] -26.3% | [3] -16.8% | [4] 6.9% | [5] -15.2% | [6] -20.9%
